# Measured values taken from PubChem BioAssay (NCI).
# About 83,000 compounds went through this panel and 20% of them were active in at least one assay; those are over-represented in the sample as a whole.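 For each line, cells grew in 96-well plates with the test compound present at a single concentration for 48 hours.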 Unmarked numbers belong to inactive results. Active and inactive are the calls of the source. The calls were made as follows: active = growth percent below 10; inactive = the rest.
# Experiments:
# Assay in all cases: NCI-60 one-dose screen, 48 h (100 = growth as untreated, 0 = no growth, -100 = all killed)
# HCT-15 colon = settings: 10 µM unless noted
# HT29 colon = settings: 10 µM unless noted
# SNB-75 CNS = settings: 10 µM unless noted
# SNB-19 CNS = settings: 10 µM unless noted
# U251 CNS = settings: 10 µM unless noted
# PC-3 prostate = settings: 10 µM unless noted
# SK-MEL-5 melanoma = settings: 10 µM unless noted
# UACC-62 melanoma = settings: 10 µM unless noted
# LOX IMVI melanoma = settings: 10 µM
# SK-MEL-28 melanoma = settings: 10 µM unless noted
Compound,growth (HCT-15 colon),growth (HT29 colon),growth (SNB-75 CNS),growth (SNB-19 CNS),growth (U251 CNS),growth (PC-3 prostate),growth (SK-MEL-5 melanoma),growth (UACC-62 melanoma),growth (LOX IMVI melanoma),growth (SK-MEL-28 melanoma)
c1ccc(Oc2c3ccccc3nc3ccccc23)cc1,14.6%,2.51% (active),41.5%,91.9%,11.7%,20.1%,13.6%,45.7%,31.3%,–
Nc1ccc2c(c1)Cc1cc(N)c(N)cc1-2,108%,95.9%,96%,95.6%,86%,96.3%,93.4%,94%,97%,–
CN=S(=O)(OCCCCCOS(=O)(=NC)c1ccc(C)cc1)c1ccc(C)cc1 (stereo not drawn),108%,95.8%,77.1%,97.3%,93.8%,75.6%,93.8%,86.5%,88.1%,93.5%
CCN(CC)c1ccc2nc3ccc(N=Nc4ccc(N(C)C)cc4)cc3[n+](-c3ccccc3)c2c1,-10.3% (active),-31.8% (active),-98.9% (active),40.3%,-52% (active),6.24% (active),-97.4% (active),-59.1% (active),-91.9% (active),-36.1% (active)
O=[N+]([O-])c1c(Cl)ncnc1Cl,100%,107%,87.7%,106%,95.9%,90.3%,111%,110%,107%,105%
CCCC(=O)c1cccs1,100%,98%,88.5%,101%,110%,89.2%,105%,95.1%,95.9%,107%
CCOc1ccncc1[N+](=O)[O-],110%,107%,101%,125%,96.9%,106%,106%,100%,99.6%,102%
COc1ccc2c(Cl)cc(NC(=O)Nc3c(C)cccc3C)nc2c1,95.7%,88%,-24.7% (active),79.3%,76.1%,72.4%,63.6%,87.7%,60.7%,97%
CCCC(=O)CC(=O)c1ccccc1,103%,91.1%,105%,103%,86%,94.7%,99.5%,103%,97.5%,107%
CC1=CC(=Nc2ccc(N(C)C)cc2)C=C(C)C1=O,85.7%,98.6%,75.8%,106%,92.7%,69.9%,74%,37.7%,46.4%,96.8%
O=C(CCl)Oc1ccc([N+](=O)[O-])cc1,110%,119%,91.2%,115%,106%,89.9%,103%,114%,98.1%,114%
O=[N+]([O-])c1c(O)c(CNCCCO)cc(CNCCCO)c1O,106%,107%,91.2%,105%,99.6%,88.7%,119%,97.7%,93.9%,121%
Cc1cccc2ccccc12,92.9%,95.8%,86.8%,103%,102%,95.5%,100%,103%,99.4%,98.2%
CC(=O)[C@@]1(O)CC[C@H]2[C@@H]3CC[C@@H]4CC(=O)CC[C@]4(C)[C@H]3[C@@H](O)C[C@@]21C,103%,100%,92.7%,103%,94.8%,86.1%,99.4%,94.7%,96.7%,99.4%
CC(C)c1ccccc1NC(=O)N1CCC(C(C)C)CC1,110%,107%,89.3%,107%,98.1%,97.9%,97.4%,105%,103%,106%
Cc1ccc(S(=O)(=O)CCCl)cc1,90.9%,110%,94.7%,97.1%,101%,90.7%,114%,99.8%,107%,115%
O=C(NCCc1ccccc1)/C(=C\c1ccc(Cl)cc1Cl)NC(=O)c1ccccc1,98.4%,98.3%,83.4%,99.2%,97%,88.8%,96.4%,98.6%,92.7%,105%
CCOC(=O)c1c(C)[nH]c(C)c1C=O,107%,107%,94.2%,97.1%,88.2%,82.7%,101%,91.2%,97.9%,109%
CCOC(=O)C(COS(C)(=O)=O)(COS(C)(=O)=O)C(=O)OCC,107%,108%,99.4%,106%,101%,98.5%,109%,103%,98.3%,105%
O=S(Cc1ccccc1)/C(=C/NC(=S)Nc1ccccc1)c1ccccc1 (stereo not drawn),106%,104%,80.2%,110%,100%,95.4%,104%,103%,90.9%,106%
Cn1c2ccccc2c2nnc(NCCCCO)nc21,88.9%,102%,56.2%,94.7%,103%,100%,94.4%,103%,89.1%,109%
CCCCCCCCCCCCCCCCCC(=O)NCCNC(=O)CCCCCCCCCCCCCCCCC,95.1%,49.1%,82.8%,108%,94.5%,65%,102%,104%,61.4%,105%
Cc1cccc(C)c1NC(=S)/N=C\c1c(O)[nH]c(=O)[nH]c1=O,107%,95.7%,85.1%,103%,96.8%,96%,96.3%,90.9%,98.2%,111%
C[n+]1c(/C=C\C=C\N2CCCCC2)sc2ccccc21,57.7%,1.33% (active),14.4%,15.4%,14.5%,2.78% (active),-59.7% (active),3.09% (active),14.1%,39.4%
Cc1nc(C)c(C(=O)O)cc1C(=O)O,103%,109%,91.5%,109%,107%,99.7%,111%,105%,95.8%,112%
CC(c1ccccc1)N(C)C (stereo not drawn),109%,88.2%,59.5%,100%,102%,88.6%,99.6%,94.5%,113%,157%
Cc1ccc[n+](CCC(N)=O)c1,111%,98.1%,87%,104%,87.4%,86.1%,102%,101%,82%,99.9%
CC(=O)/C(C)=N\OC(=O)Nc1ccccc1,103%,99.4%,82.7%,98%,93%,97.5%,99.1%,107%,94.6%,112%
CC(=O)NC(O)C(Cl)Cl (stereo not drawn),102%,105%,103%,106%,91.4%,96.4%,102%,106%,87.8%,103%
